# An excerpt weighted towards active compounds, which were near 19% of everything screened.
# KB-3-1 cytotox: KB-3-1 parental cell cytotoxicity. KB-3-1 viability, CellTiter-Glo ATP luminescence, 72 h. Potency, µM (series often up to 46.1 µM), hits mostly cytotoxic. 400,000 compounds, 1.4% hits. AID 1347075; note: nearly all actives have a fitted effect of over 60% in size
#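 Cells are dispensed, compounds pinned in, plates held at 37 °C for 72 h, then CellTiter-Glo is added and luminescence read after 10 minutes. Cell line: parental KB-3-1 in phenol-red-free DMEM, 10% FBS.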
# TDP1 cell noCPT: qHTS for Inhibitors of human tyrosyl-DNA phosphodiesterase 1 (TDP1): qHTS in cells in absence of CPT; 420,000 compounds, 15% hits; DT40 Tdp1-/- hTDP1 cells, no CPT, ATP luminescence, 48 h; Potency, µM (doses to about 46.2 µM), inactives show at the top dose activity change, negative = growth inhibition, actives largely listed as inhibitors; note: nearly all actives have a fitted effect of over 55% in size
#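 Compound effects on proliferation are scored in DT40 Tdp1-/-;hTDP1 cells in the absence of CPT. ATP levels (CellTiter-Glo luminescence) are recorded after a ≥48 hr, 37 °C incubation.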
# TDP1 cell CPT: growth inhibition of DT40 Tdp1-/-;hTDP1 cells with camptothecin (screen for TDP1 inhibitors). chicken DT40 Tdp1-/-;hTDP1 cells + 20 nM CPT, ATP luminescence, 48 h. Potency, µM (titrated, usually from 46.2 µM), without a hit: at the highest dose activity change, negative = growth inhibition, usual class: inhibitors. 420,000 compounds, 12% hits; note: nearly all actives have a fitted effect of over 55% in size
#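 Chicken DT40 Tdp1-/- cells stably complemented with human TDP1 were seeded at 400 cells/well in medium containing 20 nM camptothecin, exposed to pin-transferred compounds, and grown at 37 °C for at least 48 hr. Viability was read as ATP luminescence.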
# KB-V1 cytotox: KB-V1 MDR subline cytotoxicity; 400,000 compounds, 3.4% hits; Potency, µM (series often up to 46.1 µM), hits mostly cytotoxic; AID 1347076; KB-V1 MDR cells viability, CellTiter-Glo, 72 h; note: nearly all actives have a fitted effect of over 60% in size
#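 Compound-treated KB-V1 multidrug-resistant cells, 72 h, 37 degrees C; viability by CellTiter-Glo. Fitted qHTS curves give the values.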
# HT1080 IDH1KD tx: HT-1080 IDH1 knockdown cell toxicity (counter line). HT-1080 IDH1 knockdown viability, ATP luminescence, 48 h. Potency, µM (highest dose often 46.1 µM), inactives show top-dose activity, negative = toxicity, most hits filed as cytotoxic. 360,000 compounds, 2% hits. AID 686971;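 note: 0% = DMSO wells and -100% = cell-free medium wells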
#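 Knockdown cells (IDH1KD HT-1080) received compounds 2 h after plating at 750 cells/well and were kept 48 h at 37 °C in 5% FBS RPMI. A CellTiter-Glo luminescence read gave % activity for curve fitting.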
# HT1080NT lethal: kills 2HG-producing HT-1080-NT fibrosarcoma cells. HT-1080-NT fibrosarcoma viability, CellTiter-Glo ATP luminescence, 48 h. Potency, µM (titrated, usually from 46.1 µM), without a hit: at the top dose activity, negative = less viability, usual class: cytotoxic. 360,000 compounds, 1.6% hits. AID 686970;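 note: NT is the 2HG producing partner of a matched IDH1 knockdown line; 0% = DMSO-treated cells and -100% = media-only wells without cells; nearly all actives have a fitted effect of over 55% in size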
#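 Read-out is CellTiter-Glo luminescence after 10 minutes at room temperature, following 48 hours' compound treatment of HT-1080-NT cells (750 cells/well, RPMI, 5% FBS, 37 degrees C).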
# Active calls of the source: *; i = inactive; ? = inconclusive; . = not tested or not shown; [ ] = another dose, or the depositor's remark. Calls come from the whole dose curve; as a rule, active = well fitted curve in the direction sought with a large enough effect; inconclusive = small, poorly fitted or top-dose-only effect, or another doubt; inactive = no such curve, though single readings can be large; an effect the other way counts as inactive or inconclusive. Unless noted, % is set by controls: 0 for no effect and ±100 for the full control effect; potency is the fitted concentration of half-maximal effect.
SMILES,KB-3-1 cytotox,TDP1 cell noCPT,TDP1 cell CPT,KB-V1 cytotox,HT1080 IDH1KD tx,HT1080NT lethal
CC(C)CC(=O)NC(=S)NNC(=O)c1ccc(NC(=O)C2CCCCC2)cc1,?,12µM*,21µM*,?,?,?
Cc1nn(-c2ccccc2)c2c1N(CCCC(=O)NCc1ccc(Cl)cc1)C(=O)CS2,i,23µM*,26µM*,i,.,.
COc1ccccc1C(=O)Nc1cc2c(cc1N1CCCCC1)n(C)c(=O)n2C,i,13µM*,5.8µM*,i,.,.
O=C(CCOc1ccccc1)Nc1ccccc1,i,7%,21%,i,-1%[9.24 µM],11%
COc1cc(-c2cc(OC)c3c(C)oc(C)c3c(=O)c2)ccc1OC(=O)c1ccc(C)cc1,.,5.8µM*,5.2µM*,.,.,.
COc1ccc(C2CC(c3ccc(OC)cc3O)=NN2C(=O)c2ccccc2)cc1 (configuration not stated),i,21µM*,21µM*,?,-15%,-10%
CCCC/C=C1/CCC(CN(C)C)C1=O (configuration not stated),?,2.3µM*,2.1µM*,?,-27%,5%
Cc1ccc(Cn2ncc3c(N4CCN(CC#N)CC4)ncnc32)cc1,i,?,-15%,i,-5%,-3%
COC1=C(N)C(=O)c2nc(-c3nc(C(=O)O)c(C)c(-c4ccc(OC)c(OC)c4O)c3N)ccc2C1=O,0.15µM*,0.1µM*,0.041µM*,0.21µM*,0.0082µM*,0.0092µM*
CC1CCc2nc(-c3cc4c(ccc5ccccc54)oc3=O)sc2C1 (configuration not stated),i,-16%,9%,i,.,.
Cn1c(=O)[nH]c2cc3ccccc3cc21,1.6µM*,12%,-5%,1.3µM*,2%,13%
Cc1cnc(=O)[nH]c1SCc1cccc(C(F)(F)F)c1,i,-11%,2%,i,0%,-6%
Cc1cccc2sc(N(CCN(C)C)C(=O)c3ccc4ccccc4c3)nc12,i,?,?,i,-1%,2%
O=C(/C=C/NNC(=O)c1ccc(Br)cc1)c1ccccc1,i,4.1µM*,2.9µM*,i,?,-28%
Nc1nc2ncccc2cc1C(=O)NC1CCCCC1,i,2%,-14%,i,7%,8%
CC(C)CCNC1=CC(=O)CC(c2ccccc2)C1 (configuration not stated),?,?,?,i,?,?
COc1ccccc1N1CCN(C(=O)C2CCCCN2S(=O)(=O)c2ccc(C)cc2)CC1 (configuration not stated),i,?,18µM*,i,-13%,-8%
CNc1nc(NCc2ccc(N(C)C)cc2)c2sccc2n1,i,16µM*,18µM*,i,?,?
Cc1ccc(NC(=O)CN(Cc2ccccc2)S(=O)(=O)c2ccc3nc(C)sc3c2)c(C)c1,i,?,?,i,.,.
COc1ccc(NC(=O)C2CCCN(C(=O)c3cnn(-c4ccc(F)cc4)c3-n3cccc3)C2)cc1 (configuration not stated),i,.,.,i,.,.
CCOc1ccc(-n2nnnc2SCC(=O)NNC(=O)c2ccco2)cc1,i,?,16µM*,i,20%,14%
COc1ccc(-c2c(C)c3ccc(O)c(CN4CCOCC4)c3oc2=O)cc1,i,23µM*,16µM*,i,.,.
CCOc1ccccc1-n1nnc(S(=O)(=O)c2ccc(C)cc2)c1N,i,12µM*,?,?,.,.
CSCCC(c1nnnn1C(C)(C)C)N1CCN(C/C=C/c2ccccc2)CC1 (configuration not stated),i,?,?,i,2%,7%
CC(=O)Nc1c(Cl)cc2c(c1Cl)C(=O)c1ccccc1-2,i,1%,12%,i,9%,5%
SMILES,KB-3-1 cytotox,TDP1 cell noCPT,TDP1 cell CPT,KB-V1 cytotox,HT1080 IDH1KD tx,HT1080NT lethal
CC(C)C[C@@H](CN1CCC[C@@H]1CN1C(=O)C(=O)NC[C@@H]1Cc1ccccc1)N1C[C@H](Cc2ccc(O)cc2)N(CCc2ccccc2)C(=O)C1=O,i,?,?,i,-4%,1%
COCCCNC(=O)CCc1c(C)c2cc3c(C)coc3cc2oc1=O,i,?,?,i,24%,8%
Cc1nn(C(C)(C)C)c(OC(=O)c2ccco2)c1Sc1ccccc1,i,?,-8%,i,2%,-3%
COc1ccc(-c2cc(NC(C)=O)c3ncc(-c4ccccc4)n3c2)cc1OC,i,?,?,i,-18%,?
CC(=O)[C@H]1CCC2C3CC=C4C[C@@H](O)CC[C@]4(C)C3CC[C@@]21C (some centres not stated),i,?,18µM*,?,1%,4%
COc1ccc(C(CNC(=O)Cc2cc(OC)c(OC)c(OC)c2)N2CCCC2)cc1 (configuration not stated),i,1%,4%,i,5%,13%
NC(=S)N/N=C1\CC(c2ccc3c(c2)OCCCO3)Oc2ccc(F)cc21 (configuration not stated),i,4.6µM*,2.6µM*,?,?,?
COc1ccc(C(C)(O)c2nc(-c3ccc(F)cc3OC)cs2)cc1 (configuration not stated),?,10µM*,8.2µM*,?,?,-29%
Nc1c(C(=O)Nc2ccc(C(=O)O)cc2)sc2nc3c(cc12)CCCC3,i,?,-4%,i,.,.
Clc1ccc(SCc2cc(N3CCOCC3)nc(-c3ccccn3)n2)cc1,?,3.3µM*,5.8µM*,?,-17%,-6%
CC(C)(C)c1cc[n+](C2=C([O-])c3ccccc3C(=O)/C2=N\S(=O)(=O)c2cccs2)cc1,16µM*,4.6µM*,2.3µM*,i,13µM*,15µM*
O=C(NCc1ccc(F)cc1)c1ccc2c(O)c(S(=O)(=O)c3ccccc3)c(=O)[nH]c2c1,i,1%,16%,i,.,.
CC(C)NC(=O)NC(=O)COC(=O)c1c2c(nc3ccccc13)CCC2,i,13µM*,9.2µM*,21µM*,26µM*,?
CC(C)(C)NC(=O)N1CCN(c2ncccc2C(F)(F)F)CC1,i,-18%,-6%,i,15%,3%
Cc1cc(NC(=O)CSc2nnc(-c3c[nH]c4ccccc34)n2-c2ccc(Cl)cc2)no1,i,-25%,?,i,11µM*,-3%
COc1cccc(NS(=O)(=O)c2ccc3[nH]cc(C(=O)NCCc4ccc(C)cc4)c(=O)c3c2)c1,.,16µM*,15µM*,.,.,.

# High-throughput results: PubChem, National Center for Advancing Translational Sciences (NCATS)
